Test results taken from PubChem BioAssay (NCI).
The panel holds about 79,000 compounds, 15% with a hit somewhere; the sample as a whole holds those more often. Rule as the data show it: active = growth inhibition above about 70%; inactive = the rest.

Key:
[1] = NCI Yeast Anticancer Drug Screen. Data for the rad50 strain (AID 155);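 also: 0% = growth of vehicle-only cultures of the same strain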; conditions: S. cerevisiae rad50 strain growth inhibition; at 50.0 µM; stronger effect = higher value
Outline: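 Genetically altered yeast (DNA repair pathway); compound treatment; growth inhibition vs vehicle ctrl.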

[2] = NCI Yeast Anticancer Drug Screen. Data for the mec2-1 strain (AID 157); conditions: S. cerevisiae mec2-1 strain, at 50.0 µM, stronger effect = higher value
Outline: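 Each compound was tested on mec2-1 yeast, a strain altered in DNA damage repair or cell cycle control. Growth inhibition is reported relative to vehicle.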

[3] = NCI Yeast Anticancer Drug Screen. Data for the sgs1 mgt1 strain (AID 161);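 also: 0% = growth of cultures given vehicle only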; conditions: S. cerevisiae sgs1 mgt1 strain, at 50.0 µM, stronger effect = higher value
Outline: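 Inhibition of yeast growth, normalised to vehicle-treated controls, is reported for a strain bearing genetic alterations in DNA damage repair.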

[4] = NCI Yeast Anticancer Drug Screen. Data for the cln2 rad14 strain (AID 165);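 also: 0% = growth equal to vehicle treated cultures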; conditions: S. cerevisiae cln2 rad14 strain, at 50.0 µM, stronger effect = higher value
Outline: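 Test compounds were added to cln2 rad14 yeast cultures; inhibition of growth was then determined by comparison with vehicle treatment.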

[5] = NCI Yeast Anticancer Drug Screen. Data for the bub3 strain (AID 167); conditions: S. cerevisiae bub3 mutant strain, at 50.0 µM, stronger effect = higher value
Outline: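 Yeast carrying a defined mutation is treated with each compound, and growth is compared with that of vehicle-exposed cells to give inhibition.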

[6] = NCI Yeast Anticancer Drug Screen. Data for the mlh1 rad18 strain (AID 175); conditions: S. cerevisiae mlh1 rad18 strain growth inhibition; at 50.0 µM; stronger effect = higher value
Outline: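 Inhibition values reflect reduced growth of mutant yeast versus vehicle-treated controls following compound exposure; the mutations affect DNA damage repair.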

Measured: growth inhibition

Cc1ccc(N=Nc2ccc(C)cc2NC(=O)Nc2cc(C)ccc2C)cc1
inactive: [1] -3.7% | [2] 8.05% | [3] 27% | [4] -10.9% | [5] 26.1% | [6] -10.4%

CC(C)=CC(C)(O)c1nc2ccccc2s1 (stereo unspecified)
inactive: [1] -2.75% | [2] 21.7% | [3] 7.25% | [4] -6.95% | [5] 1.1% | [6] 5.2%

O=C(O)C(Cc1ccccc1)c1ccc(Cl)cc1 (stereo unspecified)
inactive: [1] 38.1% | [2] 27.3% | [3] 43.1% | [4] 20.6% | [5] 41.8% | [6] 25.9%

O=C(CCCn1ccnc1[N+](=O)[O-])NCCn1ccnc1[N+](=O)[O-]
inactive: [1] 5.95% | [2] 9.35% | [3] -9.9% | [4] 17.4% | [5] -11.8% | [6] -12.3%

COc1cc2ccnc(CCCc3nccc4cc(OC)c(OC)cc34)c2cc1OC
inactive: [1] -30.1% | [2] -4.05% | [3] -27.4% | [4] -1.9% | [5] -1.75% | [6] -9.3%

Cn1c(=O)oc2cc([N+](=O)[O-])c(Cl)cc21
inactive: [1] -2.9% | [2] 4.25% | [3] -0.85% | [4] -1.35% | [5] -6.6% | [6] 6.75%

CC[N+](CC)(CC)CCC[n+]1ccc(/C=N\O)cc1
inactive: [1] 3.1% | [2] -1.6% | [3] -16.4% | [4] -8.25% | [5] -0.8% | [6] -6.25%

C=C1CC2C(=O)N(c3ccccc3)C(=O)C2CC1n1[nH]c(=O)n(Cc2ccccc2)c1=O (stereo unspecified)
inactive: [1] 3.8% | [2] 3.1% | [3] 9.65% | [4] -29.8% | [5] 15.7% | [6] -5.7%

CC12CCC(CC1)C2(C)C
inactive: [1] 5.6% | [2] 0.3% | [3] 0.15% | [4] -4.8% | [5] 4.75% | [6] -1.6%

CC(NC(=O)C(C)NC(=O)C(N)CCP(C)(=O)O)C(=O)O (stereo unspecified)
inactive: [1] -20.6% | [2] -15% | [3] -15.2% | [4] -8.2% | [5] -12.2% | [6] -9.2%

O=C1OC(c2ccc(O)c(-c3ccccc3)c2)(c2ccc(O)c(-c3ccccc3)c2)c2c(Cl)c(Cl)c(Cl)c(Cl)c21
inactive: [1] -16.4% | [2] -18.4% | [3] 19.1% | [4] -18.6% | [5] -33.1% | [6] 1.45%

Cc1ncc(CSCC(=O)O)c(N)n1
inactive: [1] 3.5% | [2] -16.1% | [3] -5.05% | [4] -9.05% | [5] -8.7% | [6] -8.55%

CC(=O)N1CCCCC1C/C(C)=N/O (stereo unspecified)
inactive: [1] 3.55% | [2] 11.6% | [3] -5.95% | [4] -5.6% | [5] 1.35% | [6] 3.3%

COc1ccc(C(C)c2cc3c(cc2OC)OCO3)cc1 (stereo unspecified)
inactive: [1] 9.25% | [2] -32.6% | [3] 15.2% | [4] 3.35% | [5] 3% | [6] 10.9%

Cc1cc(Br)c(O)c(-c2cscn2)c1
inactive: [1] -17.6% | [2] -34.8% | [3] 11.8% | [4] 28.9% | [5] 16.8% | [6] 3%

CC(=O)NN(C)C(C)=O
inactive: [1] 6% | [2] 27.3% | [3] -4.2% | [4] 12.4% | [5] 15.9% | [6] 10.5%

CCCC(=O)OCC1OC(n2cc(F)c(=O)[nH]c2=O)CC1O (stereo unspecified)
inactive: [1] 14.2% | [2] -4.2% | [3] 5.65% | [4] 9.7% | [5] 6.65% | [6] -27.4%

c1csc(-c2cc(-c3ccsc3)c(-c3cccs3)s2)c1
inactive: [1] -46.6% | [2] -62.7% | [3] -33.4% | [4] -0.1% | [5] -1.4% | [6] -34.3%

C=NNC(=O)c1ccncc1
inactive: [1] -10.4% | [2] -6.1% | [3] 6.4% | [4] -37.5% | [5] 12.8% | [6] 5.9%

CC(C)Nc1nc(N)nc(N)n1
inactive: [1] -11.1% | [2] -17.6% | [3] 2% | [4] -20.1% | [5] -17.6% | [6] -5.2%

CC(O)CNCc1ccc(N(C)C)cc1 (stereo unspecified)
inactive: [1] -15.8% | [2] 0.4% | [3] 6.8% | [4] -8.85% | [5] -4.65% | [6] 13.7%

COc1ccccc1C1CCCCC1OS(=O)(=O)c1ccc(C)cc1 (stereo unspecified)
inactive: [1] -1.15% | [2] 3.45% | [3] -18.4% | [4] -9.65% | [5] 12.2% | [6] -9.8%

C=CC(O)C(C)C (stereo unspecified)
inactive: [1] 10.7% | [2] -8.35% | [3] -2.55% | [4] -2.95% | [5] -1.55% | [6] 3.1%

COc1ccc2c(c1OC)OC1CNc3cc(C)c(C)cc3N=C1C2 (stereo unspecified)
inactive: [1] 6.1% | [2] 3.35% | [3] 4.05% | [4] -42.2% | [5] 12.8% | [6] 7.35%

CCCCNc1ccc2c(C)cc(=O)oc2c1
inactive: [1] -22.9% | [2] -30.6% | [3] -16.9% | [4] 0.7% | [5] -21.4% | [6] -17.4%

Cc1nc(N)c(-c2ccccc2)s1
inactive: [1] 18.1% | [2] -15.9% | [3] 7.2% | [4] -11.2% | [5] -7.85% | [6] 11.9%

CCC(/C(=N/NC(=O)C[N+](C)(C)C)c1ccccc1)C1OC(=O)c2ccccc21 (stereo unspecified)
inactive: [1] 15.2% | [2] 2.15% | [3] 16.1% | [4] 23.2% | [5] 19.4% | [6] 18.4%

O=C1CCC2(c3ccc(Cl)cc3)SCCN12 (stereo unspecified)
inactive: [1] 5.8% | [2] -20.5% | [3] -6.85% | [4] 2.75% | [5] 31.8% | [6] -0.15%

CCCNc1nc(Cl)nc2c1cnn2C
inactive: [1] 7.6% | [2] -8.4% | [3] 9.5% | [4] 1.25% | [5] 14.4% | [6] 6.95%

Nc1ccc(F)c(Cl)c1
inactive: [1] 0.85% | [2] -16.4% | [3] 10.7% | [4] -17.9% | [5] -4.25% | [6] 14.7%

CS(=O)(=O)N(CCC#N)c1ccc(C=O)cc1
inactive: [1] 20.4% | [2] -24.7% | [3] -7.4% | [4] -8.1% | [5] -12.2% | [6] 7%

COc1cc2c(cc1O)CN1Cc3cc(O)c(OC)cc3C2C1
inactive: [1] -4.95% | [2] 2.35% | [3] -9.1% | [4] -20.9% | [5] -10% | [6] 13.3%

CC(=O)OC1C(COS(=O)(=O)c2ccc(C)cc2)OCOC(COS(=O)(=O)c2ccc(C)cc2)C1OC(C)=O (stereo unspecified)
inactive: [1] 0.2% | [2] 4.4% | [3] -0.55% | [4] -26.2% | [5] -0.7% | [6] 18.4%

C#CCn1c(=O)c2ccccc2n(CC#C)c1=O
inactive: [1] -10.3% | [2] -1.6% | [3] -6.3% | [4] 15.8% | [5] 9.05% | [6] 23.9%

COc1ccc2c(c1)CCCN2S(=O)(=O)c1ccccc1[N+](=O)[O-]
inactive: [1] -25.7% | [2] -3.9% | [3] -17.9% | [4] -7.65% | [5] 39.2% | [6] 1.85%

NC1(C(=O)O)CCCC1C(=O)O (stereo unspecified)
inactive: [1] -8.7% | [2] -26.6% | [3] -23.1% | [4] 15.9% | [5] -6.3% | [6] -2.75%

CN(C=C(C#N)C#N)c1ccccc1
inactive: [1] 8.7% | [2] -4.65% | [3] -0.1% | [4] -3.95% | [5] 9.05% | [6] 16.4%

Cc1cc(C)c(C#N)c(N)n1
inactive: [1] -0.8% | [2] -12.8% | [3] -14.3% | [4] -17.9% | [5] 7.7% | [6] -14.9%

COc1ccc(CCCNC(=O)Cc2ccccc2CO)cc1OC
inactive: [1] 21.6% | [2] -46.6% | [3] -3.4% | [4] -0.8% | [5] -10.2% | [6] -48.2%

N#CCc1c(Cl)ccc(Cl)c1Cl
inactive: [1] 37% | [2] 45.6% | [3] 44.6% | [4] 3.9% | [5] 58.8% | [6] 39.5%

Cc1cccc2c1NC(O)c1cccn1C2=O (stereo unspecified)
inactive: [1] 6.45% | [2] 2.75% | [3] 5.55% | [4] -22.4% | [5] -18.6% | [6] -2.4%
